Results filed as inconclusive are left out. Activity calls are given as the source filed them. Calls come from the whole dose curve; as a rule, active = well fitted inhibition curve with a large enough effect; inconclusive = small, poorly fitted or top-dose-only effect; inactive = flat fitted curve, though single readings scatter. Peptide text beside a SMILES is read from it.
Each compound was assayed on CP329 (assay: qHTS profiling for inhibitors of Plasmodium falciparum proliferation (AID 504749; note: nearly all actives have a fitted effect of over 60% in size;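 for activity, negative = inhibition: 0% = DMSO vehicle and full inhibition = artemisinin control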)). Settings: P. falciparum in erythrocytes, SYBR Green DNA, 72 h; series mostly up to 12.8 µM; activity, negative = inhibition: at the top concentration.
How it was run: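 In a 72 h erythrocytic culture (37 C, humidified, 5% CO2) at 2.5% hematocrit and 0.3% starting parasitemia, compounds were tested; SYBR Green I in detergent lysis buffer stained parasite DNA overnight.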
Potency is the fitted concentration of half-maximal effect.

SMILES | activity, negative = inhibition | Potency
CN(C)CCCOC1C(C(O)CO)OC2OC(C)(C)O[C@@H]21 (some centres not stated) | -4.05% [at 28.7 µM] (inactive) | –
CCC(C)C(=O)OC1CCC=C2C=CC(C)C(CCC3CC(O)CC(=O)O3)[C@@H]21 (some centres not stated) | 8.55% [at 28.7 µM] (inactive) | –
CC(=O)OC1CCC2C3CCc4cc(O)ccc4C3CCC12C (configuration not stated) | 12.6% [at 28.7 µM] (inactive) | –
CC[C@@]12CCCN3CCc4c(n(c5ccccc45)[C@](O)(C(=O)OC)C1)C32 (some centres not stated) | 0.964% [at 28.7 µM] (inactive) | –
NC(C(=O)O)[C@@H]1CC(Cl)=NO1 (some centres not stated) | – | 3.01 µM (active)
CN1CC(=O)N=C1N | 1.65% [at 28.7 µM] (inactive) | –
OCC1OC([S-])[C@H](O)C(O)C1O.[Au+] (some centres not stated) | 0.581% [at 28.7 µM] (inactive) | –
CC(C)C1CCC(C(=O)NC(Cc2ccccc2)C(=O)O)CC1 (configuration not stated) | 7.1% [at 28.7 µM] (inactive) | –
CCC(CCC(C)C1CCC2C3CC=C4CC(O)CC[C@@]4(C)C3CC[C@@]12C)C(C)C (some centres not stated) | 4.82% [at 28.7 µM] (inactive) | –
C[C@]12CCC(=O)C=C1CCC1C2C(=O)C[C@]2(C)C1CC[C@]2(O)C(=O)CO (some centres not stated) | 5.1% [at 28.7 µM] (inactive) | –
OCC1O[C@H](OC2C(CO)O[C@@](O)(CO)C2O)C(O)C(O)C1O (some centres not stated) | 7.74% [at 28.7 µM] (inactive) | –
CC1(C)OC2CO[C@]3(COS(N)(=O)=O)OC(C)(C)OC3C2O1 (some centres not stated) | 5.79% [at 28.7 µM] (inactive) | –
CC1(C)OC2CC(=O)OC[C@@]23C1CC(=O)[C@]1(C)C3CC[C@@]2(C)C(c3ccoc3)OC(=O)C3O[C@@]321 (some centres not stated) | 8.33% [at 28.7 µM] (inactive) | –
CCOC(=O)C1=CC(OC(CC)CC)C(NC(C)=O)C(N)C1 (configuration not stated) | 4.46% [at 28.7 µM] (inactive) | –
COC(=O)C(Cc1ccccc1)NC(=O)C(N)CC(=O)O (stereo not drawn) (H-Asp-Phe-OMe; configuration not given here) | 1.67% [at 28.7 µM] (inactive) | –
C[C@]12C=CC(=O)C=C1CCC1C2C(O)C[C@]2(C)C1CC[C@]2(O)C(=O)CO (some centres not stated) | 4.58% [at 28.7 µM] (inactive) | –
CC1(C)S[C@H]2C(NC(=O)[C@@H](N)c3ccc(O)cc3)C(=O)N2[C@@H]1C(=O)O (some centres not stated) | 6.53% [at 28.7 µM] (inactive) | –
